In PubChem BioAssay AID463190 (Sanford-Burnham Center for Chemical Genomics, 2010):
Among all 330,000 compounds or so, about 7,300 (2.2%) were called active.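 How the source made its calls: active means inhibition of at least 40%; inactive means the rest.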 This excerpt belongs to a sample that is enriched for actives.

Assay: growth inhibitors of tim10-1 mutant yeast, primary screen, luminescence, uHTS (AID 463190);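 further: mutant grown at 25 °C; 0% = DMSO wells with yeast and 100% = wells holding no yeast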
Settings: S. cerevisiae tim10-1 ts strain growth, BacTiter-Glo, 24 h; at 20 µM; stronger effect = higher value

Row | SMILES | inhibition
1 | Cc1cc(N2C(=O)c3ccc(C(=O)NCc4ccccc4)cc3C2=O)no1 | 11.1% (inactive)
2 | CCOC(=O)c1sc(=NC(=O)/C=C/c2cccs2)n(C)c1C | 9.93% (inactive)
3 | C=CC[C@@H](CC(=O)NCCO)C(=O)N[C@H](C)COC(=O)[C@@H](CC=C)CC(=O)OC(C)(C)C | -5.11% (inactive)
4 | S=c1[nH]nc(CSCc2ccc(Cl)cc2Cl)n1-c1ccccc1 | 41.3% (active)
5 | O=C(NCc1ccc(Cl)cc1)NCc1ccc(Cl)cc1 | -35.2% (inactive)
6 | Cc1cc(C)cc(C(=O)NC(=S)Nc2ccc3[nH]c(=O)[nH]c3c2)c1 | 12.4% (inactive)
7 | Cc1nc(SC(C)C)[nH]c(=O)c1Cc1ccccc1 | 18.7% (inactive)
8 | COc1ccc(CN(C)C(C)C(=O)NC2CCCc3ccccc32)cc1 (configuration not stated) | 23.2% (inactive)
9 | CCn1nccc1C(=O)Nc1ccc(S(=O)(=O)NC23CC4CC(CC(C4)C2)C3)cc1 | 26.7% (inactive)
10 | Cc1c(C)n(Cc2ccc(Cl)cc2)c2ccc(C(=O)NCCCN3CCOCC3)cc12 | 5.97% (inactive)
11 | CC1=CC(C)(C)Nc2ccc(OC(=O)C(Cc3ccccc3)N3C(=O)C4CCCCC4C3=O)cc21 (configuration not stated) | 25.9% (inactive)
12 | O=C(CSc1ccc(-c2ccc(Br)cc2)nn1)NCC1CCCO1 (configuration not stated) | 17.5% (inactive)
13 | NS(=O)(=O)c1ccc(NC(=S)Nc2ccc(Br)c(Cl)c2)cc1 | 55.7% (active)
14 | Cc1nn(CC(=O)NCCc2ccccc2)c(=O)c2cc3occc3n12 | -16.4% (inactive)
15 | Cc1nc(-c2ccc([N+](=O)[O-])cc2)c(-c2ccccc2)o1 | 14.6% (inactive)
16 | O=C(c1ccc(F)cc1)n1c(=S)nc2ccccn21 | 26.9% (inactive)
17 | O=c1oc(-c2ccco2)nc2sc3c(c12)CCCCC3 | 41.5% (active)
18 | COc1ccccc1Nc1nc(N)nc(CSC(=S)N2CCOCC2)n1 | 23.3% (inactive)
19 | Cn1cc(CN2CCCCC2c2ccccn2)c(-c2ccc3c(c2)OCCO3)n1 (configuration not stated) | 9.13% (inactive)
20 | C[C@H](CO)N1C[C@H](C)[C@@H](CN(C)C(=O)Nc2ccc3c(c2)OCO3)Oc2c(cccc2N(C)C)C1=O | 12.3% (inactive)
21 | COc1ccc(OCC(=O)Nc2ccc(NC(=O)c3ccco3)c(C)c2)cc1 | -11.8% (inactive)
22 | Cc1ccsc1C(=O)OCC(=O)c1cc(C)n(CC2CCCO2)c1C (configuration not stated) | 33% (inactive)
23 | O=C(NCc1ccc2c(c1)OCO2)C(=O)NCC1OCCN1S(=O)(=O)c1ccc(F)cc1 (configuration not stated) | -2.49% (inactive)

Row | SMILES | inhibition
24 | COC(=O)c1cc(OCC(=O)NC2CCCc3ccccc32)cc(C(=O)OC)c1 (configuration not stated) | 11.9% (inactive)
25 | Cc1ccccc1OCC(=O)Nc1ccc(N2CCN(C(=O)C(C)C)CC2)c(Cl)c1 | 63.3% (active)
26 | C/C(=N/O)c1ccc(N2C(=O)C3C4C=CC(C3C2=O)C2C3C(=O)N(c5ccc(/C(C)=N/O)cc5)C(=O)C3C42)cc1 (configuration not stated) | 6.62% (inactive)
27 | O=C(NCCN1C(=O)S/C(=C\c2cccnc2)C1=O)c1cccc(OC(F)F)c1 | 40.4% (active)
28 | Clc1ccc(Nc2nc(-c3cccs3)cs2)nc1 | 45.1% (active)
29 | Clc1ccc(Cl)c(Oc2ccc(Oc3nc(Cl)ccc3Cl)cc2)n1 | 9.8% (inactive)
30 | CCO[C@H]1OC(C(=O)O)=C[C@@H](C2CCCCC2)[C@@H]1CCCO | -21.3% (inactive)
31 | COc1ccc(Oc2cn[nH]c2-c2ccc(OC)cc2O)cc1 | 50.1% (active)
32 | CN(C(=O)CSc1nnc(Nc2ccccc2)s1)C1CCS(=O)(=O)C1 (configuration not stated) | 8.97% (inactive)
33 | Nc1c(N(CCO)C(=O)C2CCCCC2)c(=O)[nH]c(=O)n1Cc1ccccc1 | 15.1% (inactive)
34 | Cc1cc(C)n(-c2nc(SCC(=O)N3CCCC3)c3c4c(sc3n2)CCCC4)n1 | 52.2% (active)
35 | O=C(CCNC(=O)c1ccc(Br)cc1)NCCCc1ccccc1 | 7.38% (inactive)
36 | Oc1c(Cl)cc(Cl)c(Cl)c1Cc1c(O)c(Cl)cc(Cl)c1Cl | 91% (active)
37 | C=CCn1c(SCc2c(C(=O)OC)sc(N)c2C(=O)OC)nnc1-c1ccc(Cl)cc1 | 15.3% (inactive)
38 | COc1ccc(CCC(=O)c2ccc(OC)cc2)cc1 | 5.98% (inactive)
39 | COc1cc(N2C(=O)CSC2=S)cc(OC)c1OC | -10% (inactive)
40 | O=S(=O)(Nc1ccccn1)c1cccc(S(=O)(=O)c2ccc(Cl)cc2)c1 | 14.9% (inactive)
41 | Cn1cccc1C(=O)OCC(=O)NCCc1ccccc1 | -4.06% (inactive)
42 | CCCCC[C@H]1CN(C2CCCCC2)C(=O)[C@@H]1CC(=O)NCc1ccc(OC)cc1 | 17.9% (inactive)
43 | Cc1cccc([C@@H]2[C@@H]3C(=O)N(C)C(=O)[C@@H]3[C@@H]3C(=O)Nc4ccccc4C(=O)N23)c1 | 5.99% (inactive)
44 | CCOC(=O)c1cn(CC)c2cc(F)c(F)cc2c1=O | -8.23% (inactive)
45 | S=C(NCc1ccco1)NCc1ccccc1Cl | 28.9% (inactive)
46 | Cc1nn2c(c1-c1ccccc1)N=C(c1ccco1)CC2c1ccccc1 (configuration not stated) | 45.5% (active)

Row | SMILES | inhibition
47 | Cc1onc(-c2ccccc2)c1C(=O)Nc1ccccc1C#N | 25% (inactive)
48 | COc1ccc(/C=C/C(=O)c2ccc(NS(=O)(=O)c3ccc(C)cc3)cc2)cc1O | 31.4% (inactive)
49 | COc1cc(Cl)ccc1OCc1cc(C(=O)N(C)CCc2c(C)n[nH]c2C)no1 | 7.82% (inactive)
50 | O=C(Cn1c(NCCO)nc2ccccc21)c1ccc(Cl)cc1Cl | 1.93% (inactive)
51 | Cc1cccc(NC(=S)NCCN(C2CCCCC2)C2CCCC2)c1 | 28.1% (inactive)
52 | Cn1c(C(=O)N2CCCC(C(=O)NCc3ccccc3)C2)cc2sccc21 (configuration not stated) | -2.21% (inactive)
53 | N/C(=N\OC(=O)CCc1ccccc1)c1ccc(Cl)cc1 | 65.2% (active)
54 | CCSC(C)CC1C/C(=N/O)c2c(C)noc2C1 (configuration not stated) | -9.02% (inactive)
55 | CCOC(=O)C(=Cc1ccccc1OC)C(=O)OCC | 49.6% (active)
56 | COc1ccc(Cl)cc1NC(=O)C(C)N1CCc2ccccc21 (configuration not stated) | 10.7% (inactive)
57 | O=C1NC(Nc2nc3ccccc3s2)(C(F)(F)F)C(=O)N1C1CCCCC1 (configuration not stated) | 55.7% (active)
58 | CCOC(=O)c1cc2cc(-c3c(C(=O)OCC)oc4cc(O)cc(O)c4c3=O)ccc2o1 | 27.5% (inactive)
59 | Cc1ccc(CNC(=O)CCC(=O)N2CC(C)Sc3ccccc32)cc1 (configuration not stated) | 28.3% (inactive)
60 | COc1ccc(CCNc2nc3ccc(C)cc3n3cnnc23)cc1OC | 2.87% (inactive)
61 | COc1cc(C=NNC(=O)c2cccnc2)ccc1OC(=O)c1ccccc1F | 4.11% (inactive)
62 | O=C(Nc1cccc(O)c1)c1ccc(C(=O)c2ccccc2)o1 | 6.57% (inactive)
63 | CC(C)Oc1ccc(C(CC(=O)N2CCOCC2)C(C)C)cc1 (configuration not stated) | 1.61% (inactive)
64 | CCOC(=O)c1nnn(-c2nonc2OC)c1-c1ccccc1 | 15.2% (inactive)
65 | O=S1(=O)CCO[C@H]2Cc3ccccc3[C@H]2N1Cc1ccccc1 | 10% (inactive)
66 | Cc1ccc(C)c(N2CCN(S(=O)(=O)c3ccc4c(c3)oc(=O)n4C)CC2)c1 | 27.4% (inactive)
67 | CCOC(=O)c1c(NC(=O)c2ccc(S(=O)(=O)N(C)CC3CCCO3)cc2)sc2c1CC(C)(C)NC2(C)C (configuration not stated) | 3.46% (inactive)
68 | Cc1ccc(S(=O)(=O)NCC(=O)NNC(=O)c2ccc(Br)cc2)cc1C | 6.99% (inactive)
69 | Cc1oc2cc(Br)c(O)c(Br)c2c1C(=O)c1ccccc1 | 41.8% (active)

Row | SMILES | inhibition
70 | Cc1ccc(NS(=O)(=O)c2ccc(-c3ccc(=O)[nH]n3)o2)c(C)c1 | 1.41% (inactive)
71 | COC(=O)c1cc2c(ccn2C)n1C | -6.2% (inactive)
72 | COC(=O)/C(C#N)=C/c1occc1C | -13.8% (inactive)
73 | C/C=C/c1ccc(OCCCCN2CCC(C)CC2)c(OC)c1 | 15.8% (inactive)
74 | CCC1(CC)Cc2ccccc2-c2nc(CCl)[nH]c(=O)c21 | 27.6% (inactive)
75 | CCCN(CC1COc2ccccc2O1)C(=S)Nc1ccc(C)cc1 (configuration not stated) | 46.4% (active)
76 | COC(=O)/C=C/C(=O)NCc1ccco1 | -3.84% (inactive)
77 | CN1CCc2c(sc3c2c(NCc2ccco2)nc2nnnn23)C1 | 21.9% (inactive)
78 | C#CCCCc1nc2ccccc2c(=O)n1N | 6.38% (inactive)
79 | Cc1cccc(/C(N)=N/OC(=O)c2ccccc2Cl)c1 | 59.7% (active)
80 | CC1(C)CCSC(/C=C/c2ccccc2)=N1 | 44.4% (active)
81 | C/C=C(\C)C(=O)NCCN1C2=NC[C@H](Cc3ccc(O)cc3)N2C[C@@H]1Cc1ccc(OC)cc1 | -7.43% (inactive)
82 | CCOC(=O)c1c(C)oc2ccc(OCC(=O)N(CC)CC)cc12 | 14.2% (inactive)
83 | COc1ccc(N(C)C(=O)C2CCN(S(=O)(=O)c3cccc4nsnc34)CC2)cc1 | 6.33% (inactive)
84 | COc1ccc(OC)c(S(=O)(=O)N2CCCC(C(=O)N3CCC(C(N)=O)CC3)C2)c1 (configuration not stated) | -23.6% (inactive)
85 | Cc1[nH]c2ccc(C(=O)N3CCN(C)CC3)cc2c1C | -12.6% (inactive)
86 | O=C(CN1CCCCCC1)NCCN1C(=O)S/C(=C\c2ccccc2Cl)C1=O | 12.4% (inactive)
87 | O=C(COC(=O)CN1C(=O)C2CCCCC2C1=O)Nc1ccc(F)c(F)c1F (configuration not stated) | 8.83% (inactive)
88 | O=C(N/N=C/c1cccc(Br)c1)c1ccc(N2CCCC2=O)cc1 | -37.8% (inactive)
89 | O=C(Nc1cc(S(=O)(=O)N2CCOCC2)ccc1Cl)c1cc(=O)c2ccccc2o1 | 19.5% (inactive)
90 | Cc1ccc(S(=O)(=O)N(CC(O)CN2CCCCC2)c2cccc([N+](=O)[O-])c2)cc1 (configuration not stated) | -38.7% (inactive)
91 | O=C(/C=C/Sc1ncn[nH]1)c1ccc(Cl)cc1 | 61.4% (active)
92 | Cn1c(SCC(=O)Nc2cccc(NC(=O)c3cccs3)c2)nnc1-c1ccncc1 | -9.32% (inactive)
